Bioassay records from PubChem BioAssay.
Compounds with a hit are over-represented: about 2.1% of the library has one in this group of screens.
D2 PAM-1 = Beta-Arrestin HTS for Positive Allosteric Modulators of the Human D2 Dopamine Receptor: Potentiators | D(2) dopamine receptor (Homo sapiens), P14416 | DiscoveRx D2 beta-arrestin cells, luminescence, 90 min; 100% = 57 uM dopamine signal | potentiation, % (test concentration not listed) | 360,000 tested, 0.23% active | AID 624464, 2012; in the data active means potentiation above about 50%; inconclusive means mostly about 30% to 49%
Target sequence (P14416 whole entry, looked up): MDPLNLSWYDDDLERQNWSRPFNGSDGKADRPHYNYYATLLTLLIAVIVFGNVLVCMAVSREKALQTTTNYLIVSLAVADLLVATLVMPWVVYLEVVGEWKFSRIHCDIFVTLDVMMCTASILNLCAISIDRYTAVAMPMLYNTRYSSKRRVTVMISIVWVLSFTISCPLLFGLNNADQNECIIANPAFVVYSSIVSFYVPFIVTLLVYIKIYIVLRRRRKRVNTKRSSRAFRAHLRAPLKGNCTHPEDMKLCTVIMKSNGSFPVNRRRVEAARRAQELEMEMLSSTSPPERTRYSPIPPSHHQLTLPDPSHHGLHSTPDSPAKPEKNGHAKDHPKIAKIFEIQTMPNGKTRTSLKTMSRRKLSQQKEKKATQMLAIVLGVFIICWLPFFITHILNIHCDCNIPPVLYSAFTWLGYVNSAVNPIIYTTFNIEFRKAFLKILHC
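PathHunter beta-arrestin assay in DiscoveRx D2 cells. Compounds were added with an EC20 of dopamine (50 nM final) for 90 min at 37 deg C. Luminescence was read 1 h after detection reagent, with 57 uM dopamine as the EC100 control.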
D2 PAM-2 = HTS Assay for Positive Allosteric Modulators of the Human D2 Dopamine Receptor: Primary Screen for Potentiators; 340,000 tested, 0.34% active; AID 485347, 2010; D(2) dopamine receptor (Homo sapiens), P14416; potentiation, % at 10 µM; HEK293 T-REx D2, calcium flux, EC20 dopamine potentiation;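 active means potentiation over 3 SD above the plate norm, cut at about 30% in these data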; further: 0% is about no effect
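Calcium flux readout, no-wash dye, 1 read/s. Inducible HEK293 Trex D2 line, overnight 30 C. Compound alone 180 s (agonist flags), then EC20 dopamine, another 180 s to score potentiation.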
D2 ag-1 = Beta-Arrestin HTS for Positive Allosteric Modulators of the Human D2 Dopamine Receptor: Agonists | D(2) dopamine receptor (Homo sapiens), P14416 | DiscoveRx PathHunter D2 beta-arrestin, luminescence, 90 min; 100% = 57 uM dopamine signal | activation, % (no concentration beside the values) | 360,000 tested, 0.084% active | AID 624465, 2012; in the data active means activation above about 40%; inconclusive means between about 15% and that limit
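DiscoveRx PathHunter D2 beta-arrestin cells (2,100/well) attached overnight, then compound-stimulated 90 min at 37 C in HBSS/10 mM HEPES/0.1% Tween-20 buffer; beta-galactosidase complementation read by luminescence after 1 h at ambient temperature. Dopamine 57 uM final (EC100) as control.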
D2 antagonist = HTS Assay for Allosteric Antagonists of the Human D2 Dopamine Receptor: Primary Screen for Antagonists; HEK293 TREx D2 cells, calcium flux, dopamine EC80; 340,000 tested, 2% active; AID 485344, 2010; inhibition, % at 10 µM; in the data active means inhibition above about 30%; inactive means below that, where a call was filed; further: 0% is about no effect
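Measurement of antagonist activity uses fluorescent calcium dye in inducible HEK293 T-REx D2 cells: 10 s baseline, compound addition with 180 s read, EC80 dopamine addition with a further 180 s read.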
D2 ag-2 = HTS Assay for Allosteric Agonists of the Human D2 Dopamine Receptor: Primary Screen for Agonists; D(2) dopamine receptor (Homo sapiens), P14416; HEK293 T-REx D2 cells, calcium flux agonist mode; activation, % at 2 µM; 340,000 tested, 0.53% active; AID 485358, 2010;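 active means activation over 3 SD above normal in the single-dose calcium agonist read, cut at about 30% in these data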; further: 0% is about no effect
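Tetracycline-induced HEK293 Trex cells with D2 receptor force-coupled to calcium signaling, plated overnight at 30 C and loaded with no-wash calcium dye. Calcium flux read kinetically for 180 s after compound addition; responses flag agonists.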
LDHA inh = qHTS assay for inhibitors of human lactate dehydrogenase. purified LDHA, NADH/diaphorase-resazurin fluorescence; stronger effect = lower value. activity change, % (values are at about 110 or 230 µM). 480,000 tested, 0.15% active. AID 1347041, 2019; in the data active means activity change below about -30%; inconclusive means mostly about -25% to -30%;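 further: plate controls were DMSO wells for no effect and wells without enzyme for full effect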
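Enzyme activity of human lactate dehydrogenase 5 (2 nM; 0.06 mM NADH, 0.2 mM pyruvate, 5 min, RT) is measured via a resazurin/diaphorase fluorescence readout of residual NADH.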
Active calls of the source: *; u = inconclusive; x = not tested or not shown.

SMILES	D2 PAM-1	D2 PAM-2	D2 ag-1	D2 antagonist	D2 ag-2	LDHA inh
O=C(Nc1ccccc1Cl)C1CCN(c2ncnc3onc(-c4ccc(F)cc4)c23)CC1	x	x	x	x	x	13
O=C(O)CNC(=O)CCn1ccc2ccc(F)cc21	x	x	x	x	x	-6
CC(C)Cc1nc(N2CCC(C(N)=O)CC2)c2nnn(Cc3ccccc3)c2n1	-10	x	-3	x	x	-2
CC(Cc1nc2ccccc2s1)(C(=O)O)c1ccccc1 (stereo not given)	x	x	x	x	x	0
CC(C)CCNC(=O)C1CCC(CNS(=O)(=O)c2ccc(Cl)cc2)CC1 (stereo not given)	-7	4	-2	34*	-3	-2
O=C(COC(=O)c1ccc(Cl)c(S(=O)(=O)N2CCCCC2)c1)NCC1CCCCC1	-2	-7	-1	44*	-1	-6
C=CCc1cc(Cl)ccc1OCCNCCOC	-23	-49	-4	55*	0	-18
COc1ccccc1CCN1CCCC(CN(C)C(=O)c2ccoc2)C1 (stereo not given)	-27	-11	-2	42*	0	-6
Cn1nc(C(F)(F)F)c(C#N)c1N1CCN(c2cccc(C(F)(F)F)c2)CC1	-29	-19	-3	43*	1	1
O=[N+]([O-])c1ccccc1/C=C/CN1CCN(Cc2ccc3c(c2)OCO3)CC1	-78	-22	3	31*	2	-8
O=C(NCc1ccccc1CN1CCOCC1)c1cc(-c2ccco2)nc2ccccc12	x	x	x	x	x	12
N/C(=N\OC(=O)c1ccccc1Cl)c1cccnc1	96*	-5	14	18	1	-9
CC(N=C1NS(=O)(=O)c2ccccc21)C(=O)NCCCc1ccccc1 (stereo not given)	-37	x	3	x	x	-4
CCOC(=O)COC(=O)c1cc2c(s1)-c1ccc(OC)cc1CC2	x	x	x	x	x	-22
O=C(O)c1cccc(-c2ccc(/C=N/Nc3ccc([N+](=O)[O-])cc3)o2)c1	-9	-2	-5	3	36*	-4
Cc1ccc(-c2cc(C(=O)O)c3ccc(C)c(C)c3n2)cc1	x	x	x	x	x	6
CCOC(=O)CN(CC1CC1)C(=O)Cc1ccc(C)s1	x	x	x	x	x	1
CCCC(=O)N1CCCN(C(C)C(=O)Nc2ccccc2Cl)CC1 (stereo not given)	x	x	x	x	x	2
Cc1nn(-c2ccccc2)c(C)c1CN(C)C(=O)CNC(=O)c1ccc(C(C)(C)C)cc1	x	x	x	x	x	8
O=C(CSC1=NC2(CCCCC2)N=C1c1cccs1)NCc1ccc(F)cc1	x	x	x	x	x	5
Cc1cc(C)nc(SCc2ccc(C(=O)N/N=C/c3cccc(O)c3O)cc2)n1	59*	22	11	-45	2	19
CC(C)CNc1oc(COc2ccc3c(c2)OCO3)nc1C#N	x	x	x	x	x	7
O=C1c2ccccc2NC(c2ccco2)N1NS(=O)(=O)c1ccccc1 (stereo not given)	0	2	0	33*	2	-6
CC(C(=O)Nc1cccc(Cl)c1)N1CCN(C(=O)C2CC2)CC1 (stereo not given)	x	x	x	x	x	-1
CCOc1cccc2sc(Nc3nc4ccc(NC(C)=O)cc4s3)nc12	4	-14	4	31*	1	-3
SMILES	D2 PAM-1	D2 PAM-2	D2 ag-1	D2 antagonist	D2 ag-2	LDHA inh
CCOC(=O)C1[C@H]2C(=O)N(C(C)c3ccc(OC)cc3)C[C@]23C=C[C@H]1O3 (stereo not given in full)	2	10	3	-2	-2	1
CCCOc1ccc(NC(=O)CC2C(=O)N(CC)C(=S)N2CCCN2CCN(Cc3ccccc3)CC2)cc1 (stereo not given)	-16	x	u	33*	0	-1
O=C(NC1CCN(Cc2ccccc2)CC1)C1CCN(S(=O)(=O)c2ccccc2)CC1	-9	-6	0	-4	0	-6
COc1ccc2ccccc2c1CNC(C)CCc1ccccc1 (stereo not given)	-23	-16	5	30*	20	-2
O=C(O)CCc1ccc(S(=O)(=O)NCc2ccc(F)cc2)cc1	x	x	x	x	x	1
COc1ccc(C)cc1NC(=O)CNC(c1ccccc1)c1ccccc1	-11	5	-3	37*	1	-1
O=C(NNC(=S)Nc1ccccc1)c1ccccc1Br	x	x	x	x	x	12
CC(C)CN1CCC(=O)N([C@H](CSc2ccc(Br)cc2)Cc2ccccc2)CC1	-9	-10	2	36*	0	0
CN(CCOc1ccc(F)cc1)Cc1ccccc1	-29	-7	-2	19	-1	-12
CCOc1ccc(-c2c(C(=O)N/N=C(\C)c3ccco3)nnn2-c2nonc2N)cc1	-5	13	-5	8	2	-7
S=C(Nc1cc(Cl)cc(Cl)c1)NC1CCN(Cc2ccccc2)CC1	-26	-28	-3	72*	3	-1
Fc1ccc(C2Nc3cccc4cccc(c34)N2)cc1	-1	-1	8	-5	1	17
O=C(Nc1ccccc1)N1CCc2ccccc21	-7	-11	-3	-12	0	-2
O=C(CSc1nnc(C2CC2)n1C1CC1)c1ccc(F)cc1	-1	6	1	4	0	-1
COc1ccc(NC(=O)c2cc(-c3ccco3)on2)cc1	-5	-8	-1	-12	0	-6
CCOC(=O)c1c(NC(=O)Cn2c(=O)oc3ccccc32)oc(C)c1C(C)=O	-12	17	6	31*	-1	-1
Cc1nc(=O)c(-c2ccccc2)c(C)n1-c1cccc(C(=O)O)c1	6	-8	-2	31*	0	2
O=C(NC1CC2CCCC(C1)N2Cc1ccccc1)c1cccc(Cl)c1 (stereo not given)	-16	-38	0	90*	-1	-2
Clc1cccc(OCCN2CCOCC2)c1	-29	-11	1	-5	6	-34*
COC(=O)c1[nH]c2c(c1C)C(=O)CC(c1ccc(C)cc1)C2 (stereo not given)	-16	-1	1	32*	0	-8
COc1cccc(C2NC(=O)NC(C)=C2C(=O)Nc2ccc(C)cc2)c1OC (stereo not given)	-19	-4	-3	31*	0	1
Cc1cc[n+](CC(=O)N2CCCc3ccccc32)cc1	-11	-19	2	39*	-1	-2
COc1ccc(OCC(=O)NCCCN2CCOCC2)cc1	-4	-4	2	32*	1	1
CCOc1ccc(N2C(=O)/C(=C/c3cc(OC)c(OC)c(OC)c3)N(CC(=O)OC)C2=S)cc1	-1	47*	-4	-7	2	0
CCc1c(C)sc(NC(=O)CSc2ccccc2)c1C#N	x	x	x	x	x	-2
